Screens as filed in PubChem.
ssDAF12 agonist – S. stercoralis DAF-12 activation, primary screen | HEK293 ssDAF-12/GRIP1 lit1-tk-luc reporter, luminescence; % of 3 µM dafachronic acid response | activation, % at 6.8 µM | actives 1% (n = 370,000);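 active means activation above the mean over all tested compounds plus 3 SD, cut at about 0.9% in these data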;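 further: 0% = DMSO-only wells and 100% = 3 µM delta7-dafachronic acid wells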
DAX1 inh-1 – inhibits human nuclear receptor DAX1; actives 0.99% (n = 340,000); inhibition, % at 6.75 µM; HEK293 Gal4-DAX1 luciferase reporter, luminescence;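 active means inhibition above the mean over all tested compounds plus 3 SD, cut at about 4.2% in these data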;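 further: 0% = DAX1-transfected cells with DMSO and 100% = empty-vector control cells with DMSO; inhibition shows as a rise in luminescence from relieved DAX1 repression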
Target sequence (P51843 207-470 limits assumed): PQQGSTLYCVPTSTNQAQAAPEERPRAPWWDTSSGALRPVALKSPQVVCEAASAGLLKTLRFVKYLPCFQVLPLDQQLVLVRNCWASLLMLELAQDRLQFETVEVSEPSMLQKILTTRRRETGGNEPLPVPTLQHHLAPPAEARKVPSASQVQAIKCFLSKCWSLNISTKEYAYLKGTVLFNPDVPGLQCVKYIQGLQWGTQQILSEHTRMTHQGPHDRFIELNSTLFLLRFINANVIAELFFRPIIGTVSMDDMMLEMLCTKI
DAX1 inh-2 – blocks DAX1 repression of SF-1 activated StAR promoter; AID 652010; HEK293T StAR-luciferase reporter, SF-1/DAX-1 repression relief; actives 1.1% (n = 370,000); inhibition, % at 6.8 µM;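 active means inhibition above the mean over all tested compounds plus 3 SD, cut at about 3.6% in these data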;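 further: 0% = DAX-1 cells with DMSO and 100% = cells lacking DAX-1 with DMSO; higher inhibition means more luminescence from relief of DAX-1 repression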
AHR act – activates the human aryl hydrocarbon receptor; actives 2.5% (n = 320,000); activation, % at 5 µM; P35869; AHR-responsive luciferase reporter cells, luminescence; in the data active means activation above about 47%;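 further: 0% = vehicle wells and 100% = reference agonist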
hcDAF12 agonist – activates DAF-12 receptor from parasite H. contortus | activation, % at 6.8 µM | actives 1.4% (n = 370,000) | HEK293 hcDAF-12 lit1-tk-luc reporter, luminescence; 0% DMSO, 100% Δ7-dafachronic acid;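 active means activation above the mean of all tested compounds plus 3 SD, cut at about 5.5% in these data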;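 further: 100% = response to 3 µM Δ7-dafachronic acid high control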
hgDAF12 agonist – activates the H. glycines DAF-12 receptor ligand-binding domain; HEK293 GAL4-hgDAF12 UAS-luciferase reporter, agonist luminescence; normalized to butyrate control; activation, % at 6.8 µM; actives 1.8% (n = 370,000);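 active means activation above a cutoff set at the mean of all screened compounds plus 3 SD, cut at about 10% in these data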;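 further: 0% = DMSO wells and 100% = sodium butyrate wells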
hgDAF12 conf – hgDAF-12 agonism, confirmation assay. shares compounds with hgDAF12 agonist. HEK293 GAL4-hgDAF12 luciferase reporter, agonist mode; percent of butyrate response. activation, % at 6.8 µM. actives 80% (n = 3,300). AID 743050;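 active means mean activation over triplicate wells above the hit cutoff derived from the earlier primary screen, cut at about 11% in these data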;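 further: 0% = DMSO low control and 100% = 2 mM sodium butyrate high control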
LXR ag 2 – activates human LXR-beta, counter-screen for DAF-12 agonists. shares compounds with hgDAF12 agonist. HEK293 Gal4-LXR luciferase reporter, 24 h. activation, % at 6.8 µM. 3,300 tested, under 10 active. AID 743051;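 active means mean activation of the triplicate above a set limit carried over from the primary screen, none filed active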
An asterisk follows results filed as active; x = no result given. Most compounds without a hit are left out; they make up all but 5.7% or so of the library.

SMILES	ssDAF12 agonist	DAX1 inh-1	DAX1 inh-2	AHR act	hcDAF12 agonist	hgDAF12 agonist	hgDAF12 conf	LXR ag 2
O=C(Nc1ccccc1O)c1ccc(Cl)cc1	1.3*	4.4*	1.6	66.4*	5.8*	21.6*	28.9*	0.4
CC(=O)N1CCC(=NNC(=O)c2cc3ccccc3cc2O)CC1	-1.6	0.6	-0.4	3.1	0.0	1.0	x	x
COC(=O)Cn1cc(C(=O)OC)c2ccccc21	-1.4	0.3	-0.4	2.7	0.1	0.4	x	x
CCN(CC)c1ccc(C=N/C(C#N)=C(\N)C#N)cc1	-0.9	1.1	1.1	6.8	3.5	15.2*	9.7	0.3
Cc1cc(O)ccc1Nc1cc(-c2cccc(N(C)C)c2)ncn1	0.8	x	4.2*	x	5.8*	13.8*	18.1*	0.5
Cc1cc(-c2ccc(C)c(S(=O)(=O)NCCCN3CCN(c4ccccc4)CC3)c2)on1	-2.2	-1.5	-1.5	-0.5	-5.9	-8.3	x	x
O=C(Nc1ccc(N2CCOCC2)c(Cl)c1)c1cccnc1Cl	-1.1	0.9	0.8	-1.7	-1.1	-0.7	x	x
O=C(CN1C(=O)c2ccccc2S1(=O)=O)c1ccc2c(c1)OCCO2	-3.4	-9.6	-2.6	-11.8	-8.4	-15.2	x	x
Cc1nn2cc(-c3ccc(Cl)cc3)nc2s1	-0.1	1.7	3.9*	6.4	4.6	13.9*	15.6*	0.9
Cc1cc(C)n2nc(SCC(=O)Nc3ccc(O)cc3)nc2n1	-1.3	-0.2	0.3	-2.6	-2.1	14.7*	1.1	0.0
CCCCNC(=O)c1cc(-c2ccc(OC)cc2)on1	-0.4	2.0	1.8	0.8	0.9	16.7*	16.4*	0.6
COc1cc(S(=O)(=O)Nc2c(C)nn(C)c2C)ccc1NC(C)=O	-0.1	0.6	-0.4	-0.2	-1.2	1.4	x	x
Cc1cc(/C=C2\SC(=S)NC2=O)c(C)n1-c1ccc(O)cc1	-0.1	0.0	2.5	4.3	3.8	13.5*	9.4	0.6
COC(=O)c1ccccc1Oc1ccc(NC(=O)c2ccco2)cc1	-1.4	2.7	0.2	1.6	-0.9	13.5*	-1.7	0.0
O=C(N/N=C/c1ccccn1)c1cc(-c2ccc3ccccc3c2)n[nH]1	0.2	1.4	3.3	8.5	4.6	22.4*	0.5	0.1
CC(=O)Nc1cccc(/C(C)=N/Nc2nc3ccccc3s2)c1	-0.3	3.0	2.8	61.4*	4.4	15.5*	12.7*	0.7
CCOc1cccc(C(=O)NC(=S)Nc2ccccc2)c1	0.1	2.5	2.3	12.6	3.1	19.1*	16.4*	0.4
CC(=O)c1cccc(NC(=O)c2ccc(NS(C)(=O)=O)cc2)c1	-1.1	0.4	-0.3	8.2	-1.7	-2.3	x	x
O=C(N/N=C/c1ccccn1)c1cc(-c2cccc3ccccc23)n[nH]1	-1.2	6.6*	0.7	69.7*	-0.8	14.5*	-0.9	0.1
Cc1cccc2cc(COC(=O)c3cccs3)c(=O)[nH]c12	-1.2	0.2	-0.2	1.6	1.4	-2.1	x	x
Cc1sc2nc(CSc3nnc(Cc4cccs4)n3C3CCCCC3)[nH]c(=O)c2c1C	-1.4	0.1	-0.3	3.5	1.6	1.1	x	x
Cn1c(CN2CCCC2)nc2cc(NS(=O)(=O)c3ccccc3)ccc21	-1.2	1.3	-0.1	0.5	-1.7	0.0	x	x
O=C(C1CC1)N1CCc2cc(S(=O)(=O)N(CCO)Cc3ccccc3)ccc21	-1.5	-0.6	-0.1	1.6	-1.6	-1.4	x	x
COc1ccc(C(=O)NOCc2ccccc2)cc1	0.6	-1.7	1.3	1.7	4.9	8.7	x	x
O=C1C(C=NCCCN2CCCC2=O)=C(O)c2ccccc21	-0.3	1.9	2.1	11.5	3.9	18.6*	7.5	0.3
SMILES	ssDAF12 agonist	DAX1 inh-1	DAX1 inh-2	AHR act	hcDAF12 agonist	hgDAF12 agonist	hgDAF12 conf	LXR ag 2
Cc1cc(NC(=O)CSc2nc(N)c(NC(=O)c3ccccc3)c(=O)[nH]2)no1	-1.7	-1.2	0.7	-2.9	2.5	3.1	x	x
Cc1cccc(/C=N/NC(=O)c2cccc(Cl)c2)n1	-0.8	0.6	0.1	-2.5	2.4	1.1	x	x
C/C(CC(=O)Nc1ccccn1)=N\NC(=O)C(=O)Nc1cccc(C)c1	-1.6	0.4	0.1	-2.7	-1.0	-1.3	x	x
COc1cc2c(c(OC)c1OC)[C@@]1(c3ccccc3)CCCC[C@H]1[C@@H]2NC(=O)C(F)(F)F	-0.8	x	-0.1	x	0.1	3.4	x	x
O=C(C1=C[C@H](c2coc3ccccc3c2=O)C[C@H](OCCCCO)O1)N1CCN(Cc2ccc3c(c2)OCO3)CC1	-1.8	-1.3	0.4	13.7	-1.1	-1.1	x	x
COc1cccc(NC(=O)Nc2ccc(C(C)(C)C)cc2)c1	-0.8	-0.1	0.8	x	3.2	17.7*	11.3*	0.4
Clc1ccc(-c2nnc(-c3ccccc3Cl)o2)cc1	-0.4	2.4	2.5	48.6*	3.7	13.5*	19.2*	1.1
COc1ccc2nc(-c3cccc(N)c3)[nH]c2c1	-0.3	0.0	1.8	23.7	2.1	8.3	x	x
COc1nc(-c2ccccc2)nnc1-c1ccccc1	1.3*	2.1	3.2	x	15.3*	15.1*	20.1*	0.8
Cc1nn(-c2ccccc2Cl)c(Cl)c1/C=N/Nc1nc2ccccc2s1	-3.5	-2.9	-3.9	11.4	-9.1	-18.0	x	x
O=C(N/N=C/c1ccc(Cl)cc1Cl)c1cccc(F)c1	0.3	2.6	3.1	-2.7	4.5	15.1*	15.3*	0.6
O=C(CSc1ccccc1)Nc1ccc(-c2nc3ccccc3[nH]2)cc1	-1.1	0.4	2.1	14.9	-0.3	15.8*	12.6*	0.5
O=C(NCCCNC(=O)c1cc(Cl)ccc1Cl)c1ccccn1	-1.1	0.5	0.1	0.0	-0.7	1.4	x	x
CCc1ncc(/C=C2\C(=O)Nc3ccccc32)[nH]1	-0.6	-1.0	-0.3	1.1	-1.3	1.3	x	x
Cc1ccc(-c2cn3cccnc3n2)cc1	-0.6	1.1	2.0	-0.4	2.3	15.1*	11.2*	0.4
Cc1ccccc1NC(=O)c1cnc2ccccn2c1=O	0.3	-0.8	4.2*	-2.9	4.2	16.4*	15.6*	0.9
COc1c(C)cccc1C(=O)Nc1ccc(N2CCOCC2)c(Cl)c1	0.7	1.6	3.2	-4.2	4.0	21.2*	15.1*	0.8
CCC(C)NCC(O)COCc1ccc(Cl)cc1 (configuration not stated)	-0.8	-0.2	-0.1	2.7	-0.9	0.1	x	x
CC(C)(C)n1cnc2cc(NC(=O)c3ccc(Cl)cc3)ccc21	1.3*	3.5	3.3	2.4	5.1	14.1*	19.4*	1.5
CN(c1ccc(C(=O)Nc2ccc3c(c2)OCO3)cc1)S(C)(=O)=O	-0.8	1.0	1.8	19.4	1.4	4.9	x	x
